Assay [1] can be described thus: ATG_AP_1_CIS: Attagene CIS-FACTORIAL HepG2 Assay for human Activator Protein 1 (AP-1) (AID 2282931). The following applies: HepG2 Attagene cis-factorial AP-1 reporter mRNA; actives raise or lower the signal. The method, boiled down:
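We transfected HepG2 cells transiently with a set of cis-regulated reporter transcription units, dosed them for 24 h, and quantified reporter mRNA via RT-PCR and capillary electrophoresis, scoring gain or loss of signal relative to DMSO.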

Assay [2] can be described thus: ATG_BRE_CIS: Attagene CIS-FACTORIAL HepG2 Assay for human Bone Morphogenetic Protein (BMP) Response Element (BRE) (AID 2282933). The note with it: HepG2 BMP response element reporter, Attagene transcription factor profiling; actives raise or lower the signal. In short, it runs like this: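 Fluorescence-labelled reporter cDNA fragments, separated by capillary electrophoresis, gave the signal for this component of a 52-readout multiplex. HepG2 cells were transfected, exposed to chemicals for 24 h, and compared with DMSO using bidirectional fitting.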

A short description of assay [3]: ATG_GLI_CIS: Attagene CIS-FACTORIAL HepG2 Assay for human Zinc Finger Protein GLI1 (AID 2282945). The note with it: HepG2, Attagene cis-factorial reporter mRNA, GLI element; actives raise or lower the signal. The method, boiled down: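 Bidirectional curve fits relative to DMSO, using reporter mRNA levels from RT-PCR plus capillary electrophoresis. Cells were HepG2 transiently carrying cis-regulated reporter constructs, harvested 24 h after dosing.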

Assay [4] can be described thus: ATG_PBREM_CIS: Attagene CIS-FACTORIAL HepG2 Assay for human Phenobarbital-responsive Enhancer Module (PBREM) (AID 2282955). The note with it: HepG2 PBREM cis-reporter, Attagene multiplexed transcription; actives raise or lower the signal. The method, boiled down: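 Multiplexed cis-reporter readout in human hepatoma HepG2 cells; PBREM-regulated transcript quantified after 24 h exposure by fluorescent RT-PCR fragment analysis. Signal changes up or down fitted relative to DMSO.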

A short description of assay [5]: ATG_RORE_CIS: Attagene CIS-FACTORIAL HepG2 Assay for human RAR-related Orphan Receptor Element (RORE) (AID 2282959). The note with it: HepG2 Attagene cis-factorial RORE reporter, mRNA; actives raise or lower the signal. The method, boiled down:
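Transfect HepG2 with MRTUs; treat 24 h; extract RNA; RT with oligo(dT); PCR with reporter-specific primers; 6-FAM primer extension; HpaI digest 2 h at 37 C; capillary electrophoresis. Fit vs DMSO, bidirectional.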

Assay [6] is described as follows: ATG_M_19_TRANS: Attagene TRANS-FACTORIAL HepG2 Assay for M19 Transcription Factor (Internal Marker) (AID 2282974; active means hit-call score of the fitted dose curve at least 0.9, where 1 is the maximum). The following applies: HepG2 Attagene TRANS-FACTORIAL M19 internal marker reporter. The method, boiled down:
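Multiplexed TRANS format: HepG2 liver cells bearing transient GAL4-UAS reporter units, chemical treatment 24 h, reporter transcripts quantified by RT-PCR plus capillary electrophoresis. DMSO defines baseline.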

Assay [7] in a line: ATG_M_06_TRANS: Attagene TRANS-FACTORIAL HepG2 Assay for M06 Transcription Factor (Internal Marker) (AID 2282983; active means hit-call score of the fitted dose curve at least 0.9, where 1 is the maximum;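 further: reporter transcript level by RT-PCR then capillary electrophoresis fluorescence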). The note with it: HepG2 Attagene TRANS M06 internal marker reporter. The method, boiled down: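 After a 24 h chemical treatment of transfected HepG2, RNA underwent DNase I treatment, reverse transcription and reporter-specific PCR; labelled, HpaI-digested products were sized by capillary electrophoresis. Signal increase relative to DMSO defined activity.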

The target of assay [8] is Nuclear receptor subfamily 4 group A member 2 (Homo sapiens) (UniProt P43354). Description: ATG_NURR1_TRANS: Attagene TRANS-FACTORIAL HepG2 Assay for human Nuclear Receptor Related Protein 1 (NURR1) (AID 2282985; active means hit-call score of the fitted dose curve at least 0.9, where 1 is the maximum). The note with it: HepG2 Attagene TRANS reporter, mRNA readout. The method, boiled down: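 Cells: HepG2, transiently transfected. Exposure: 24 h. Detection: fluorescence of labelled RT-PCR products separated by capillary electrophoresis; upward fit versus DMSO.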
Nuclear receptor subfamily 4 group A member 2 (Homo sapiens), sequence (P43354 whole entry, looked up): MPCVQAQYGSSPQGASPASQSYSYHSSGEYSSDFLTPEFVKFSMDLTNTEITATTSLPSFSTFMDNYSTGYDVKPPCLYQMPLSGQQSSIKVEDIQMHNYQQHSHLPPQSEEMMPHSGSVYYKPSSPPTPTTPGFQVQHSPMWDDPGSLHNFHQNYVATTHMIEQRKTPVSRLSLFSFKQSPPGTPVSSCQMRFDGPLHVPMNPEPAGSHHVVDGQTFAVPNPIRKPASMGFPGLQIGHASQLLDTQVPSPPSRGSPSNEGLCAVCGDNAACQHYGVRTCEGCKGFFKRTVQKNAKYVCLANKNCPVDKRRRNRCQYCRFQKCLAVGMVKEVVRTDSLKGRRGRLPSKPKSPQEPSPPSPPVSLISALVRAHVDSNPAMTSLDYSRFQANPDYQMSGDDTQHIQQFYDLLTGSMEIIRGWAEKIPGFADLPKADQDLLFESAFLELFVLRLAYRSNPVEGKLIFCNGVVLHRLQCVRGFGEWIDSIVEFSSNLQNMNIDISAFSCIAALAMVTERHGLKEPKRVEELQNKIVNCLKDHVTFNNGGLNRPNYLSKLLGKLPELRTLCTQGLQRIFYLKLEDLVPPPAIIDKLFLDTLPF

Assay [9] deals with Nuclear respiratory factor 1 (Homo sapiens) (UniProt Q16656). Description: ATG_NRF1_CIS: Attagene CIS-FACTORIAL HepG2 Assay for human Nuclear Respiratory Factor 1 (NRF1) Orphan Gene (AID 2282987). The following applies: HepG2 NRF1 cis-element reporter, Attagene multiplex; actives raise or lower the signal. In short, it runs like this:
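Reporter mRNA induction or loss in HepG2 cells after 24 h dosing; cis-regulated reporter constructs report endogenous transcription-factor activity. Quantified by RT-PCR/capillary electrophoresis fluorescence, DMSO-referenced.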

Assay [10] concerns the target human Retinoid X Receptor beta (RXRb), RXRB (gene 6257) (UniProt P28702). Description: ATG_RXRb_TRANS: Attagene TRANS-FACTORIAL HepG2 Assay for human Retinoid X Receptor beta (RXRb) (AID 2283013; active means hit-call score of the fitted dose curve at least 0.9, where 1 is the maximum). In short, it runs like this: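 Multiplexed TRANS reporter assay in HepG2; 24 h dosing; reporter mRNA by RT-PCR/CE fluorescence; gain-of-signal relative to DMSO.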
Assay [11] addresses CCAAT/enhancer-binding protein beta (Homo sapiens) (UniProt P17676). Description: ATG_C_EBP_CIS: Attagene CIS-FACTORIAL HepG2 Assay for human CCAAT/Enhancer Binding Protein (C/EBP) beta (AID 2282927). The note with it: HepG2 Attagene cis-factorial transcription factor reporter; actives raise or lower the signal. In short, it runs like this: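 Endogenous C/EBPb-driven reporter transcripts measured in transfected human HepG2 cells at 24 h via RT-PCR and capillary electrophoresis of labelled fragments. Activity fitted in both directions relative to DMSO baseline.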

Assay [12] in a line: ATG_E_Box_CIS: Attagene CIS-FACTORIAL HepG2 Assay for human Enhancer Box (E-box) (AID 2282936). The note with it: HepG2 E-box cis-reporter transcription, actives raise or lower the signal. The method, boiled down: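 DMSO served as negative control and baseline for bidirectional fitting. Human hepatoma HepG2 cells, transiently transfected with cis-reporter constructs, were dosed 24 h; reporter mRNA read by RT-PCR and capillary electrophoresis.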

Assay [13] in a line: ATG_M_19_CIS: Attagene CIS-FACTORIAL HepG2 Assay for M19 Transcription Factor (Internal Marker) (AID 2282939). The note with it: HepG2 Attagene CIS-FACTORIAL M19 internal marker reporter; actives raise or lower the signal. The method, boiled down: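 HepG2, MRTU transient transfection, 24 h dosing. Total RNA → RT-PCR → 6-FAM primer extension → HpaI digest → CE fluorescence. Bidirectional curve fit, DMSO negative control.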

Assay [14] is described as follows: ATG_M_06_CIS: Attagene CIS-FACTORIAL HepG2 Assay for M06 Transcription Factor (Internal Marker) (AID 2282950). The note with it: HepG2 Attagene CIS-FACTORIAL M06 internal marker reporter; actives raise or lower the signal. In short, it runs like this: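 Measured 24 h post-dosing in transiently transfected HepG2 cells, this internal-marker endpoint reports reporter mRNA via RT-PCR with fluorescent primer extension and capillary electrophoresis. DMSO served as negative control and baseline for bidirectional fitting.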

The target in assay [15] is Hepatocyte nuclear factor 4-alpha (Homo sapiens) (UniProt P41235). Nature of the assay: ATG_HNF4a_TRANS: Attagene TRANS-FACTORIAL HepG2 Assay for human Hepatocyte Nuclear Factor 4 alpha (HNF4a) (AID 2282982; active means hit-call score of the fitted dose curve at least 0.9, where 1 is the maximum). The note with it: HepG2 HNF4a transactivation reporter, mRNA readout. In short, it runs like this:
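Transfected HepG2 reporter cells are dosed for 24 h; reporter RNA is reverse-transcribed, amplified, fluorescently labelled and HpaI-digested before CE sizing. Positive-direction fit against DMSO.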

Assay [16] can be described thus: TOX21_p53_BLA_p2_viability: Viability Assessment in the Tox21 HCT-116 p53 Agonism Beta-lactamase Assay, Phase 2 (AID 2283591; active means hit-call score of the fitted dose curve at least 0.9, where 1 is the maximum;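 further: compound exposure lasted 16 h at 37 °C; actives lower the ATP signal meaning cytotoxicity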). In short, it runs like this: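 Cytotoxicity readout: CellTiter-Glo ATP luminescence, 30 min at room temperature, after the beta-lactamase read. Cells were HCT116 exposed 16 h at 37C to compounds pin-transferred at 217-fold dilution from DMSO stocks.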

Assay [17] can be described thus: ATG_NF_kB_CIS: Attagene CIS-FACTORIAL HepG2 Assay for human Nuclear Factor Kappa B (NF-kB) (AID 2282991). The following applies: HepG2 Attagene cis-factorial NF-kB reporter mRNA; actives raise or lower the signal. The method, boiled down:
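DMSO served as negative control and baseline for bidirectional curve fitting. Transiently transfected HepG2 cells were dosed for 24 h, then reporter transcripts were measured by RT-PCR with capillary electrophoresis detection.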

Assay [18] deals with Cellular tumor antigen p53 (Homo sapiens) (UniProt P04637). Nature of the assay: TOX21_p53_BLA_p3_ratio: Tox21 HCT-116 p53 Agonism Beta-lactamase Assay, Ratio, Phase 3 (AID 2283596; active means hit-call score of the fitted dose curve at least 0.9, where 1 is the maximum). The method, boiled down:
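HCT116 p53-bla cells (4000/well) given compound in DMSO (217-fold dilution) after 5 h, incubated 16 h at 37C. CCF4-AM substrate 2 h at room temperature; 460/530 nm emission ratio, gain fitted against DMSO.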

For assay [19] the target is unchanged. Nature of the assay: TOX21_p53_BLA_p5_ratio: Tox21 HCT-116 p53 Agonism Beta-lactamase Assay, Ratio, Phase 5 (AID 2283599; active means hit-call score of the fitted dose curve at least 0.9, where 1 is the maximum). In short, it runs like this:
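Beta-lactamase reporter ratio (blue 460 nm over green 530 nm, 405 nm excitation) after 2 h CCF4-AM loading, in HCT-116 cells exposed 16 h at 37 C to compounds pinned at 217-fold dilution. Increases relative to DMSO baseline scored.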

Assay [20] shares this target. Nature of the assay: TOX21_p53_BLA_p2_ratio: Tox21 HCT-116 p53 Agonism Beta-lactamase Assay, Ratio, Phase 2 (AID 2283592; active means hit-call score of the fitted dose curve at least 0.9, where 1 is the maximum). The method, boiled down: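 In this cell-based reporter format, HCT116 cells were dosed with chemicals delivered from DMSO by 217-fold dilution and incubated 16 h at 37C. Emission at 460 and 530 nm after 2 h CCF4-AM loading provided the ratio, fitted upward versus DMSO.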

Inconclusive results are not listed. More than one record can exist for a structure, and the calls need not agree. Activity calls are given as the source filed them. How the source made its calls, unless noted: active means hit-call score of the fitted dose curve at least 0.9, where 1 is the maximum; inactive means score below 0.9.

CCAAT/enhancer-binding protein beta (Homo sapiens), sequence (P17676 whole entry, looked up, the tested form may be a part): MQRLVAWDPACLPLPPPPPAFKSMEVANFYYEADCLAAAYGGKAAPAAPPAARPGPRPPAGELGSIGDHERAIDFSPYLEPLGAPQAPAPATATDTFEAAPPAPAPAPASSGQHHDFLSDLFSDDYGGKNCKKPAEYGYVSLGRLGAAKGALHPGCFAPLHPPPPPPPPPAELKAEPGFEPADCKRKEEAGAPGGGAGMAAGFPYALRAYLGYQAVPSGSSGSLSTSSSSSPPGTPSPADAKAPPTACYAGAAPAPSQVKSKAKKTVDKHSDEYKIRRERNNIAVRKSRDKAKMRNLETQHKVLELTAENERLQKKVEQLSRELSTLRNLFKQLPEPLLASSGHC
human Retinoid X Receptor beta (RXRb), RXRB (gene 6257), sequence (P28702 whole entry, looked up): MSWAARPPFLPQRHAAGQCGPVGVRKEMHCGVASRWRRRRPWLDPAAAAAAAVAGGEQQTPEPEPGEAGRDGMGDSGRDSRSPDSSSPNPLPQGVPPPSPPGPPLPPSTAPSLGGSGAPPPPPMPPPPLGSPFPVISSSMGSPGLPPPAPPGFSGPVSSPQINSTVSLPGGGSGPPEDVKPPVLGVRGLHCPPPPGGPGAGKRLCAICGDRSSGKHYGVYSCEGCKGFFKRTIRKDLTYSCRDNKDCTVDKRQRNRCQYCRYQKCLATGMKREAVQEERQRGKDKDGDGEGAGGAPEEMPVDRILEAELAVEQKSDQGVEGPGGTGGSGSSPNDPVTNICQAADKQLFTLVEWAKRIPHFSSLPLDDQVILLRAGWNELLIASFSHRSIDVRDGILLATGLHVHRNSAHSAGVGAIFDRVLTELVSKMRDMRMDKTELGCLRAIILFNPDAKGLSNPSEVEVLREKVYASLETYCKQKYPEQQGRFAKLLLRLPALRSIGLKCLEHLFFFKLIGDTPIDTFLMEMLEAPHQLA
Nuclear respiratory factor 1 (Homo sapiens), sequence (Q16656 whole entry, looked up): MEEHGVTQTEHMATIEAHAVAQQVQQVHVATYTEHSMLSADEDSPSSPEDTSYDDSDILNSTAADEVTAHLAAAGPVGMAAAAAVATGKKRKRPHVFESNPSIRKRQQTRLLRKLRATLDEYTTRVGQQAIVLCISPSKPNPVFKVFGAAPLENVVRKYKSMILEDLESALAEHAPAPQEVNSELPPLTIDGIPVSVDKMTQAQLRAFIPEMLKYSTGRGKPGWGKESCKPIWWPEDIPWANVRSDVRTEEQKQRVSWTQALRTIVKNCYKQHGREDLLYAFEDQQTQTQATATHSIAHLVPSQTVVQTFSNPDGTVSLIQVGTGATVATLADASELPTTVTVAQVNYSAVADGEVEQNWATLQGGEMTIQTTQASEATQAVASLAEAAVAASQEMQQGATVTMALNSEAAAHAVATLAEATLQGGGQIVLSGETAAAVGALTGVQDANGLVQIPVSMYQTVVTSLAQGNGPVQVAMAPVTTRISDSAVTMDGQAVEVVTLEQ
Cellular tumor antigen p53 (Homo sapiens), sequence (P04637 whole entry, looked up): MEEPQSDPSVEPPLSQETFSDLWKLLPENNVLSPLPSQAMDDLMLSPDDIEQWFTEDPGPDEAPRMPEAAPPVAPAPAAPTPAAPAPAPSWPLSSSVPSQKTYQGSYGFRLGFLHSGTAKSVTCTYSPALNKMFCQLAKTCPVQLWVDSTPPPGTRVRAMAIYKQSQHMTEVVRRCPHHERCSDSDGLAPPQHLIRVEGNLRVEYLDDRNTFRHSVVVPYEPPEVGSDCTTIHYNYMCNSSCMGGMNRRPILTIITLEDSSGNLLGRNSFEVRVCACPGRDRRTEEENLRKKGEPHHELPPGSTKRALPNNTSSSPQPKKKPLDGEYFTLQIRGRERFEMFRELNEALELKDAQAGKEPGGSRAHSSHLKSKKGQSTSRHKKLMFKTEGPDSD
Hepatocyte nuclear factor 4-alpha (Homo sapiens), sequence (P41235 whole entry, looked up): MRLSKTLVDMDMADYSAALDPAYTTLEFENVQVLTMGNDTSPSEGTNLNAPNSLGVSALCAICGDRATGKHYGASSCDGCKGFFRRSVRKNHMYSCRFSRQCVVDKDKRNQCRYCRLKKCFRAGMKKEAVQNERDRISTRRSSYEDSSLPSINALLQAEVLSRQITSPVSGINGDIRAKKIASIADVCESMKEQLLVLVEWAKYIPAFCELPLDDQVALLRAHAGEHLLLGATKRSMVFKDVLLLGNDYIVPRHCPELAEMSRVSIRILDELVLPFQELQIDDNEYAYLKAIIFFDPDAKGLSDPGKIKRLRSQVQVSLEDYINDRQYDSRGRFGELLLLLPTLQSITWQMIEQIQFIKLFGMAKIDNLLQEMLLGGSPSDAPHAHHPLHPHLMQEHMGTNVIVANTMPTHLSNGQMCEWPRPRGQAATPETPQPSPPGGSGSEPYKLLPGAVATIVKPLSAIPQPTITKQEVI

Broadly, the AC50 is the concentration giving half of the maximal activity seen. As to `CC(C)(C)C(O)C(Oc1ccc(-c2ccccc2)cc1)n1cncn1` (centres undefined), the AC50 in assay [1] was 44.2 µM (active); in assay [8], 53.9 µM (active). The call in [2], in assay [3], in assay [4], in [5], in assay [6] and in assay [7] was inactive. Besides, the result in [9] and in assay [10] was inactive.

Consider `O=[N+]([O-])O`, for which the result in assay [11], in assay [1], in [12], in assay [13], in [3] and in assay [14] was inactive. Moreover, the call in assay [6], in [15], in assay [7], in assay [9] and in assay [16] was inactive.

On to `CC(C)COP(=O)(OCC(C)C)OCC(C)C`, for which the outcome in assay [11], in assay [1], in [2], in assay [12], in assay [14] and in [5] was inactive. The molecule was classed as inactive in assay [7], in [9], in assay [17], in assay [10], in assay [16] and in assay [18]. For the same molecule, the result in assay [19] was inactive.

On to `BrCBr`, for which the molecule was called inactive in assay [1], in assay [2], in [12], in assay [3], in assay [4] and in assay [5]. In addition, the molecule was classed as inactive in [6], in assay [15], in assay [8], in assay [9], in [16] and in assay [20]. The outcome in assay [18] and in assay [19] was inactive.

With `c1ccc(Nc2ccc3ccccc3c2)cc1`, the result in assay [11], in assay [12], in assay [3], in assay [4], in assay [5] and in assay [6] was inactive. For the same molecule, the result in assay [15], in [7], in [8], in [9], in assay [17] and in assay [16] was inactive. The outcome in [20], in [18] and in assay [19] was inactive. The AC50 in [1] was 115 µM (active); in [16], 63.2 µM (active); in assay [20], 74.9 µM (active).

In the case of `SCc1ccco1`, the molecule was classed as inactive in [13], in [3], in assay [14], in assay [4], in assay [5] and in [6]. The molecule was classed as inactive in assay [15], in [7], in [8], in assay [17] and in assay [10].

Take `CC1CCC(=O)O1` (centres undefined): the result in assay [1], in assay [2], in assay [14], in assay [5], in [6] and in assay [15] was inactive. The outcome in assay [8], in assay [9], in assay [17], in assay [20], in assay [18] and in [19] was inactive.

As for `CCCCCCCCCCCC#N`, the AC50 in [1] was 73.6 µM (active); in [3], 163 µM (active); in assay [17] it was 131 µM (active); in assay [10], 44.5 µM (active). For the same molecule, the molecule was called inactive in assay [2], in [12], in assay [14], in [4], in assay [5] and in assay [6]. The outcome in assay [8], in assay [20], in [18] and in [19] was inactive.

Take `N#CCCCCC#N`: the result in [11], in [2], in [12], in assay [13], in assay [14] and in [4] was inactive. In addition, the molecule was called inactive in [5], in assay [7], in [16], in assay [18] and in assay [19].

For the origin of these results see PubChem BioAssay (EPA / NIEHS).
